# Compound activity deposited in PubChem by National Center for Advancing Translational Sciences (NCATS).
# The list is not random: actives were taken first. Their share in the collection is about 21%.
# ELG1 DNA repair – ELG1-dependent DNA repair inhibition | 330,000 compounds, 2.3% hits | AID 504467 | HEK293T ELG1-luciferase reporter, luminescence, 16 h; DNA damage induced by 5-fluorouridine | Potency, µM (titrated, usually from 46.1 µM), actives largely listed as inhibitors; further: nearly all actives have a fitted effect of over 55% in size
#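 HEK293T cells expressing luciferase-tagged ELG1 (2,000/well) received 5-Fluorouridine plus compound or DMSO for 16 hr at 37 °C. Luciferase was read by ONE-Glo luminescence after 30 min at room temperature.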
# TDP1 cell noCPT – qHTS for Inhibitors of human tyrosyl-DNA phosphodiesterase 1 (TDP1): qHTS in cells in absence of CPT | DT40 Tdp1-/- hTDP1 cells, no CPT, ATP luminescence, 48 h | Potency, µM (top dose mostly 46.2 µM), usual class: inhibitors | 420,000 compounds, 15% hits; further: nearly all actives have a fitted effect of over 55% in size
#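 Compound effects on proliferation are scored in DT40 Tdp1-/-;hTDP1 cells in the absence of CPT. ATP levels (CellTiter-Glo luminescence) are recorded after a ≥48 hr, 37 °C incubation.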
# IL1B secr inh – blocks inflammasome-driven IL-1 beta release. THP-1 LPS/ATP IL-1B secretion, AlphaLISA, 16 h; active compounds read low. activity change, % at 57.5 µM. 360,000 compounds, 4.7% hits; in the data active means activity change below about -50%; inconclusive means mostly about -30% to -49%
#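 THP-1 cells pretreated 1 hr with compounds (up to 57.5 uM final), then stimulated with LPS (250 ng/mL final) plus ATP (1.25 mM final); secreted IL-1B measured by AlphaLISA after 16 hr, decreased signal indicating inhibition.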
# VP16 counter – Gal4-VP16 reporter inhibition counter-screen | Drosophila S2 Gal4-VP16 UAS-luciferase, luminescence, 20 h | Potency, µM (highest dose often 53.6 µM), actives largely listed as inhibitors | 310,000 compounds, 3.5% hits;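 further: Gal4-VP16 expression switched on by copper sulfate through the metallothionein promoter; nearly all actives have a fitted effect of over 50% in size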
# RORgamma inh – inhibitors of mouse ROR gamma transcriptional activity; AID 2551; 310,000 compounds, 5.4% hits; Potency, µM (titrated, usually from 53.6 µM), hits mostly inhibitors; Drosophila S2 Gal4-RORgamma UAS-luciferase reporter, 20 h; further: nearly all actives have a fitted effect of over 60% in size
# Target sequence (P51450 whole entry, looked up, the tested form may be a part): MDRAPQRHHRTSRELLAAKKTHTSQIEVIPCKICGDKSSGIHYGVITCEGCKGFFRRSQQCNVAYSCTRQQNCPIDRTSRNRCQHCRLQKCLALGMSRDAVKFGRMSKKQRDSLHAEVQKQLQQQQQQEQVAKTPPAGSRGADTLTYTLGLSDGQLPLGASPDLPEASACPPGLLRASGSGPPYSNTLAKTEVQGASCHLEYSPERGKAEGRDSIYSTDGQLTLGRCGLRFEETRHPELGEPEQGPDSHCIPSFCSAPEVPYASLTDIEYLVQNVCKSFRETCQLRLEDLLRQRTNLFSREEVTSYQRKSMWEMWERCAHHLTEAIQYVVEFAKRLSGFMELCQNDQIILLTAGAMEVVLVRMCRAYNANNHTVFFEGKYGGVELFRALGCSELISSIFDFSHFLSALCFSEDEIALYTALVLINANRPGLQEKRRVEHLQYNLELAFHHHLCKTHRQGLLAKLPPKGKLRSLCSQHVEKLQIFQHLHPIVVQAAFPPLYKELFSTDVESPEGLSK
#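 Using a luciferase readout, inhibitors were identified by reduced reporter activity in Drosophila cells coexpressing a copper-inducible Gal4–ROR gamma fusion and UAS-driven Photinus luciferase, incubated 20 hr after 700 uM copper sulfate.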
# TDP1 cell CPT – DT40-hTDP1 cell growth loss with CPT; Potency, µM (highest dose often 46.2 µM), actives largely listed as inhibitors; 420,000 compounds, 12% hits; chicken DT40 Tdp1-/-;hTDP1 cells + 20 nM CPT, ATP luminescence, 48 h; further: nearly all actives have a fitted effect of over 55% in size
#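 Cell growth measured by CellTiter-Glo luminescence after a minimum 48 h, 37 C compound exposure with 20 nM CPT in Tdp1-knockout DT40 cells stably expressing hTDP1, seeded 400/well; qHTS titration format.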
# Hits are given with their value; n = inactive; u = inconclusive; x = not tested or not shown; [ ] = remark or other dose. Unless noted, the call rests on the fitted dose curve; in most records, active means well fitted curve in the direction sought with a large enough effect; inconclusive means small, poorly fitted or top-dose-only effect, or another doubt; inactive means no such curve, though single readings can be large; an effect the other way counts as inactive or inconclusive.
SMILES,ELG1 DNA repair,TDP1 cell noCPT,IL1B secr inh,VP16 counter,RORgamma inh,TDP1 cell CPT
C[C@@H]1CN([C@@H](C)CO)C(=O)c2cccc(NC(=O)c3ccncc3)c2O[C@@H]1CN(C)Cc1ccc(-c2ccccc2)cc1,n,u,u,x,x,u
CNCC[C@@H](Oc1ccc(C(F)(F)F)cc1)c1ccccc1,n,u,x,x,x,u
O[C@H]1C[C@H](c2ccccc2)N(CC2CCCCC2)C[C@@H]1n1cc(-c2ccc(F)cc2)nn1,x,14.6µM,n,x,x,23.1µM
CCc1ccc2c(c1)Sc1ccccc1CC2N1CCN(C)CC1 (stereo unspecified),x,18.4µM,-65.0,x,x,u
CCOC(=O)c1ccc(N2C(=O)c3n[nH]c(-c4cccs4)c3C2c2ccc(C(C)(C)C)cc2)cc1 (stereo unspecified),x,6.51µM,x,x,x,16.4µM
Cc1ccc(NC(=O)Nc2cc3c(cc2N2CCCCC2)n(C)c(=O)n3C)cc1Cl,x,7.31µM,x,x,x,16.4µM
O=C(c1ccco1)N1CCN(C(=O)c2ccc(COc3ccc(Cl)cc3Cl)o2)CC1,x,u,n,x,x,25.9µM
Cn1c(C(=O)N2CCN(c3nc4ccccc4s3)CC2)cc2sccc21,u,u,n,n,n,23.1µM
CCCCCn1c(N)c(C(=O)NCCN2CCOCC2)c2nc3ccccc3nc21,u,13µM,-58.4,n,n,u
COc1ccc(NC(=O)c2sc3nc4c(cc3c2N)N2CCC4CC2)cc1OC,x,26µM,x,x,x,u
COC(=O)C1=C(c2cccc(OCc3ccccc3)c2)C[C@@H]2CC[C@H]1N2C(=O)NCc1ccc(C(C)(C)C)cc1,n,21µM,n,x,x,u
C/C(=N\Nc1cccc2ccccc12)c1c(O)n(Cc2ccccc2)c(=O)[nH]c1=O,n,20.6µM,n,n,n,16.4µM
CN1CCCCC1Cn1cc(C(=O)c2cc([N+](=O)[O-])ccc2I)c2ccccc21 (stereo unspecified),x,x,x,n,n,x
COc1ccccc1/C=C1\C(=O)NC(=S)N(c2ccccc2)C1=O,n,n,n,n,n,n
CCC[CH2][Sn]([Cl])([Cl])[Cl],x,x,x,n,n,x
COc1ccc(C(=O)C2CCCN(Cc3cnc(C)s3)C2)cc1OC (stereo unspecified),n,n,n,n,n,n
CCCCOc1ccc(CCN)cc1Cl,u,2.06µM,-68.8,n,n,2.31µM
CCN(CC)C(C)C(=O)c1ccccc1 (stereo unspecified),x,n,x,x,x,n
COc1ccccc1N1CCN(CCc2ccccc2)CC1,n,n,n,n,n,u
Cc1ccc(-n2c(/C=C/c3ccc(Br)s3)nc3ccccc3c2=O)cc1,x,20.6µM,x,x,x,23.1µM
COc1ccc(NC(=O)c2c(C)nn(Cc3ccccc3Cl)c2Cl)cc1Cl,n,u,n,n,n,n
CS(=N)(=O)CC[C@@H](N)C(=O)O (stereo partly specified),x,x,x,n,n,x
O=C(OC1CCN(CCCl)CC1)C(c1ccccc1)c1ccccc1,n,u,-71.2,x,x,16.4µM
Cc1ccc2nc(-c3ccc(CN4CCC(n5c(=O)[nH]c6ccccc65)CC4)cc3)c(-c3ccccc3)nc2c1,x,12µM,-74,x,x,8.2µM
O=CC=O,x,n,x,n,n,n
SMILES,ELG1 DNA repair,TDP1 cell noCPT,IL1B secr inh,VP16 counter,RORgamma inh,TDP1 cell CPT
Cc1ccccc1-n1c(/C=C/c2ccccc2F)nc2ccccc2c1=O,x,8.2µM,x,x,x,20.6µM
CC(C)C[C@H](NC(=O)[C@H](Cc1ccccc1)NC(=O)CNC(=O)CNC(=O)[C@@H](N)Cc1ccc(O)cc1)C(=O)N[C@@H](CCCN=C(N)N)C(=O)N[C@@H](CCCCN)C(=O)N[C@@H](Cc1ccc(O)cc1)C(=O)N1CCC[C@H]1C(=O)N[C@@H](CCCCN)C(=O)O,x,n[4.12 µM],x,x,x,n[4.12 µM]
COc1ccc(CCN)cc1O,x,n,n,x,x,n
CCOC(=O)c1cccc(C2=C(CNC(=O)c3ccc([N+](=O)[O-])cc3)[C@H]3CC[C@@H](C2)N3Cc2ccccc2)c1,x,u,n,x,x,u
CC(C)CN1CCCC2(CCN(C(=O)Oc3ccccc3)CC2)C1,x,n,x,n,n,n
NC1=NC(c2cccnc2)n2c(nc3ccccc32)N1 (stereo unspecified),n,n,n,n,n,n
Cc1cccc(N2CCC3(CC2)C(=O)NC(=O)NC3=O)c1,x,n,n,x,x,n
O=C(NCC1=C(c2ccc3ccccc3c2)C[C@@H]2CC[C@H]1N2Cc1ccco1)c1nccs1,x,16.4µM,n,x,x,u
CN1CC=C(c2c[nH]c3ccccc23)CC1,n,n,n,n,n,n
CC1(C)C(O)CC(=O)[C@]2(C)C1CC(=O)[C@]1(C)C2CC[C@@]2(C)C(c3ccoc3)OC(=O)C3O[C@@]321 (stereo partly specified),x,n,x,n,n,n
Cc1ccc(S(=O)(=O)N(C)C[C@@H]2Oc3ncc(Br)cc3C(=O)N([C@H](C)CO)C[C@H]2C)cc1,x,9.2µM,n,x,x,u
O=C(NCC1=C(c2cccc3ccccc23)C[C@@H]2CC[C@H]1N2Cc1ccco1)c1ccncc1,x,25.9µM,n,x,x,23.1µM
CSc1cccc(CNC(=O)C2CCC(=O)N(Cc3cccc(C(F)(F)F)c3)C2)c1 (stereo unspecified),u,n,n,u,n,u
Cc1cc(C)cc(OCC(=O)Nc2ccc(-c3nc4ccccc4s3)cc2)c1,x,9.2µM,x,x,x,10.3µM
COC(=O)C1=C(c2ccc(-c3ccccc3)c(F)c2)C[C@@H]2CC[C@H]1N2C(=O)NCCOc1ccc(OC)cc1,u,14.6µM,n,x,x,14.6µM
COc1ccccc1CC(=O)N1CCN(CCc2ccccc2)CC1,n,u,n,n,n,n
CCN(CC)S(=O)(=O)c1ccc(NN=C(C#N)C#N)cc1,u,u,-80.5,u,n,u
O=[N+]([O-])c1ccc(N2CCCC2)c2ccncc12,u,20.6µM,n,n,n,u
CNC(=S)S,x,x,x,n,n,x
C[C@]12CC[C@H]3[C@@H](CCC4=CC(=O)CC[C@@]43C)[C@@H]1CC[C@@H]2OC(=O)CCc1ccccc1,x,u,x,x,x,n
CNCC/C=C\c1cccnc1,x,n,x,n,n,n
CC(C)CCn1c(N2CCN(c3cccc(Cl)c3)CC2)nc2c1c(=O)[nH]c(=O)n2C,15µM,u,n,n,u,u
COc1ccc(CCNC(=O)c2ccc3c(c2)N=C(C)c2cc(C)ccc2S3)cc1OC,x,14.6µM,x,x,x,u
CCCCCc1cc(O)c2c(c1)OC(C)(C)c1ccc(C)cc1-2,x,9.44µM,x,x,x,16.8µM
CN(C)c1ccc(/C=C2/C(=O)NC(=O)N(Cc3ccco3)C2=O)cc1,n,n,n,n,n[10 µM],n
